Each structure is given as a SMILES string. Active and inactive are the calls of the source. How the source made its calls: active means hit-call score of the fitted dose curve at least 0.9, where 1 is the maximum; inactive means score below 0.9.

The assay in a line: APR_HepG2_P-H2AX_72hr: Apredica 72-hour HepG2 Assay for H2AX Phosphorylation (AID 2282916). Conditions: imaging, actives raise or lower the signal. Here is the method:
APR_HepG2_72hr is a cell-based, multiplexed-readout assay that uses HepG2, a human liver cell line, with measurements taken at 72 hours after chemical dosing in a 384-well plate.APR_HepG2_P-H2AX_72hr is one of 10 assay component(s) measured or calculated from the APR_HepG2_72hr assay. It is designed to make measurements of dna content, a form of viability reporter, as detected with fluorescence intensity signals by HCS Fluorescent Imaging technology.Data from the assay component APR_HepG2_P-H2AX_72hr was analyzed into 1 assay endpoint. This assay endpoint, APR_HepG2_P-H2AX_72hr, was analyzed with bidirectional fitting relative to DMSO as the negative control and baseline of activity. Using a type of viability reporter, measures of protein for gain or loss-of-signal activity can be used to understand the signaling at the pathway-level as they relate to the gene . Furthermore, this assay endpoint can be referred to as a primary readout, because this assay has produced multiple assay endpoints where this one serves a signaling function. To generalize the intended target to other relatable targets, this assay endpoint is annotated to the dna binding intended target family, where the subfamily is cellular response to DNA damage stimulus.
Cells were treated with dimethyl sulfoxide (DMSO) as a solvent control at a final concentration of 0.5% v/v or with compounds in DMSO with a resulting final DMSO concentration of 0.5% v/v. Compound treatment was done at concentrations of 0.39, 0.78, 1.56, 3.12, 6.24, 12.5, 25, 50, 100, and 200 uM in duplicate on each plate. Cells were treated with compounds for 1, 24, or 72 hr. Carbonyl […] m-chloro-phenylhydrazone (CCCP) and taxol were used as positive controls for mitochondrial function and cytoskeletal stability, respectively; DMSO served as the negative control for this experiment. Cells were fixed by the direct addition of 50 uL formaldehyde in Hank's Balanced Salt Solution (HBSS) to a final concentration of 3.7%. After incubation in the fixation medium for 30 min at room temperature (293-298 K), cells were rinsed twice with HBSS and treated with cell permeabilization buffer (16 uL of 0.5% Triton X-100) for 10 min at room temperature (293-298 K) before labeling. For mitochondrial membrane potential and mitochondrial measurements, pre-fixed cells were incubated with 50 uL of MitoTracker Red CMXRos (Invitrogen) at a concentration of 250 nM for 30 min before fixation. In the remaining cases, post-fixed cells were labeled by incubation with a multiplexed mixture of primary antibodies in HBSS for 60 min at room temperature (293-298 K) to detect immunoreactivity of c-Jun (1:500), phospho-histone H3 (1:100), phospho-histone H2A.x (1:200), p53 (1:400), alpha-tubulin (1:200) and Hoechst 33342 (2 ug/mL). Cells were labeled for multiplexed imaging on two separate plates: a) Hoechst 33342, MitoTracker Red, phospho-histone H3, and alpha-tubulin, and b) Hoechst 33342, phospho-histone H2A.x, and c-Jun. A final rinse with HBSS (50 uL) was performed before analysis. The primary and secondary antibodies for the proteins were phospho-histone H3 (rabbit anti-phospho-histone H3 and FITC-donkey anti-rabbit IgG), phospho-histone H2A.x (mouse anti-phospho-histone H2A.x and FITC-donkey anti-mouse IgG), c-Jun (rabbit anti-phospho-c-Jun and Cy3-donkey anti-rabbit IgG), p53 (sheep anti-p53 and Cy5-donkey anti-sheep IgG), alpha-tubulin (mouse anti-alpha-tubulin and Cy5-donkey anti-mouse IgG). These antibodies are available as the CellCiphr HepG2 assay kit (Millipore).Digital images of each well were captured using a Cellomics ArrayScan VTI (Thermo Scientific Cellomics) (0.8 NA objective, 0.63x optical coupler, and XF-93 filter set) at 20x magnification. The images were acquired using the autofocus feature of the ArrayScan instrument, which entails the following steps. First, the camera focuses on channel 1 (Hoechst 33342), where nuclei are identified. Second, a Z offset of 1 um is used for capturing mitochondria (MitoTracker Red). […]
Take `O=C1NS(=O)(=O)c2ccccc21`: the call was inactive. Regarding `Cc1[nH]nc2c1N=C(c1ccccc1Cl)c1cc([N+](=O)[O-])ccc1N2`, the AC50 (commonly the midpoint of the concentration-response curve, whichever way the signal moves) is 19.8 µM (active). For `O=C(c1ccccc1)c1ccccc1`, the outcome was inactive.

As to `CN(C)CCOC(c1ccccc1)c1ccccc1`, the AC50 is 114 µM (active).

In the case of `CCCCC(CC)C(=O)O` (stereo not given), the result was inactive. Take `O=C(CCCN1CCC(O)(c2ccc(Cl)cc2)CC1)c1ccc(F)cc1`: the AC50 is 33 µM (active). Consider `CCCCCCCCCCCCOS(=O)(=O)O`, for which the result was inactive. In the case of `CCCCC=O`, the molecule was classed as inactive. Regarding `CS(=O)(=O)c1ccc([C@@H](CC2CCCC2)C(=O)Nc2cnccn2)cc1Cl`, the result was inactive.

Regarding `CCCCCCCCCCCCCCC`, the molecule was called inactive. `CN(Cc1cnc2nc(N)nc(N)c2n1)c1ccc(C(=O)N[C@@H](CCC(=O)O)C(=O)O)cc1`: the AC50 was 0.0391 µM (active). With `CCCCc1oc2ccccc2c1C(=O)c1cc(I)c(OCCN(CC)CC)c(I)c1`, the concentration at half-maximal activity (AC50) is 75.5 µM (active). For the molecule `N=C(N)c1ccc(OCCCCCOc2ccc(C(=N)N)cc2)cc1`, the AC50 is 25.1 µM (active). As to `CC(=O)Nc1ccc(O)cc1`, the outcome was inactive. As to `OCC(CO)(CBr)CBr`, the call was inactive.

The values are drawn from PubChem BioAssay (EPA / NIEHS).
